“And” between values parts separate entries of the source, which are not always exact repeats. Identical values can stand only once.

The nature of the assay: sensitizers of A549 cells to miR-34 induction, primary screen, imaging, A549 dox-inducible miR-34, nuclei and caspase counts (AID 1347080). Also: test concentration not given here. The settings on record: A549 miR-34 inducible, Hoechst nuclei count, 48 h; measured here: relative caspase fold change +Dox/-Dox.
`c1ccc2c(c1)CCCc1cc(NCCN3CCOCC3)nnc1-2`: the fold change was found to be 2.12.

On to `COC(=O)C1=CO[C@@H](C)[C@H]2CN3CCc4c([nH]c5ccccc45)[C@@H]3C[C@H]12`, for which the fold change is 1.63.

For `CCCCC[C@H](O)/C=C/[C@@H]1[C@@H](CC(=O)CCCCC(=O)O)[C@@H](O)C[C@H]1O`, the fold change was 1.02 and 1.32.

Take `CCCCCCCCCCCCCCCC(=O)OCC(COP(=O)(O)O)OC(=O)CCCCCCCCCCCCCCC` (centres undefined): the fold change was 1.21.

For `Cc1n[nH]c(=O)[nH]c1=O`, the fold change came to 1.41.

Take `CCCCCCCCCCCCCCC[C@@H](O)[C@@H](N)CO`: the fold change worked out at 1.46.

With `CCCCC/C=C\C[C@@H](O)/C=C/C=C/C=C\[C@@H](O)CCCC(=O)O`, the fold change turned out to be 1.34.

As for `CCCCCCCCCCCCCCC[C@@H](O)[C@H](CO)NC(C)=O`, the fold change is 1.

As to `CCCCCC(=O)/C=C/[C@H]1[C@H](O)CC(=O)[C@@H]1C/C=C\CCCC(=O)O`, the fold change came out at 1.18.

Take `CCCCCCCCCCCCC(O)C(=O)O` (centres undefined): the fold change is 1.1 and 0.875.

Consider `CCCCC[C@H](O)/C=C/[C@H]1OC(O)C[C@H](O)[C@@H]1C/C=C\CCCC(=O)O` (some centres undefined), for which the fold change stood at 1.59.

On to `O[C@@H]1[C@@H](O)C=C2CCN3Cc4cc5c(cc4[C@H]1C23)OCO5` (some centres undefined), for which the fold change turned out to be 1.09.

Turning to `COC(=O)[C@H]1[C@H]2C[C@@H]3c4[nH]c5cc(OC)ccc5c4CCN3C[C@H]2C[C@@H](OC(=O)/C=C/c2cc(OC)c(OC)c(OC)c2)[C@@H]1OC`, the fold change was found to be 1.32.

As for `CCCCCCCC/C=C\CCCCCCCC(=O)OCC(CO)OC(=O)CCCCCCC/C=C\CCCCCCCC` (centres undefined), the fold change stood at 1.34.

As for `CCCCCCCCCCCCCCCC(=O)NCCc1ccc(O)c(O)c1`, the fold change amounted to 0.624.

Take `CCCCC[C@H](O)/C=C/[C@@H]1[C@@H](C/C=C\CCCC(=O)O)[C@@H](O)C[C@@H]1O`: the fold change is 1.22 and 1.29.

As to `CCCCCCCCCCCCCCCCOC[C@H](COP(=O)([O-])OCC[N+](C)(C)C)OC(=O)NC`, the fold change is 1.15 and 1.06.

For the compound `C[C@H](CCC(=O)NCC(=O)O)[C@H]1CC[C@H]2[C@@H]3[C@H](O)C[C@@H]4C[C@H](O)CC[C@]4(C)[C@H]3C[C@H](O)[C@]12C`, the fold change stood at 1.21.

On to `CCCCCCCCCC(=O)OCC(CO)OC(=O)CCCCCCCCC` (centres undefined), for which the fold change came to 0.801.

Regarding `O=C(O)CCC/C=C\C[C@@H]1[C@@H](/C=C/[C@@H](O)COc2cccc(C(F)(F)F)c2)[C@H](O)C[C@@H]1O`, the fold change is 2.48 and 1.05.

As to `CCCCC[C@H](O)/C=C/[C@@H]1[C@@H](CCCCCCC(=O)O)[C@@H](O)C[C@H]1O`, the fold change is 1.19 and 1.15.

Regarding `CCCCC[C@H](O)/C=C/[C@@H]1[C@H]2C/C(=C/CCCC(=O)O)C[C@H]2C[C@H]1O`, the fold change turned out to be 1.29.

In the case of `COc1c(O[C@@H]2O[C@H](CO)[C@@H](O)[C@H](O)[C@H]2O)cc2c(c1OC)-c1ccc(SC)c(=O)cc1C(NC(C)=O)CC2` (some centres undefined), the fold change is 1.15.

Take `CCCCC(C)(O)C/C=C/[C@H]1[C@H](O)CC(=O)[C@@H]1CCCCCCC(=O)O` (some centres undefined): the fold change was 1.28 and 1.98.

Regarding `CO[C@@H]1[C@@H](OC(N)=O)[C@@H](O)C(Oc2ccc3c(O)c(NC(=O)c4ccc(O)c(CC=C(C)C)c4)c(=O)oc3c2C)OC1(C)C` (some centres undefined), the fold change turned out to be 1.4.

For `CCCCCCCC/C=C\CCCCCCCCOC[C@H](COP(=O)([O-])OCC[N+](C)(C)C)OC(C)=O`, the fold change came out at 1.27.

In the case of `COc1ccc2c(OC)c3ccoc3nc2c1OC`, the fold change stood at 1.16.

`CCCCCCCCCCCCCCCCCCOC[C@@H](O)COP(=O)([O-])OCC[N+](C)(C)C`: the fold change worked out at 0.597.

With `C=C1CC[C@H](O)C/C1=C/C=C1\CCC[C@]2(C)[C@@H]([C@H](C)CC[C@@H](O)C(C)(C)O)CC[C@@H]12`, the fold change was 1.15.

For the compound `CCCCC[C@H](O)/C=C/[C@@H]1[C@@H](C/C=C\CCCC(=O)O)[C@H]2CO[C@@H]1C2`, the fold change is 1.22.

With `CCCCC/C=C\C[C@@H](O)/C=C/C=C\C/C=C\CCCC(=O)O`, the fold change was determined as 1.54.

In the case of `C=C1C(c2ccc(C)cc2)=CCc2cc(C)cc(C)c21`, the fold change came out at 0.886.

As for `C[N+]1(C)C[C@@H](O)C[C@H]1C(=O)[O-]`, the fold change is 1.07.

On to `CCCCCC(O)/C=C/C=O` (centres undefined), for which the fold change was 1.27.

For the compound `CCCCCCCCCCCCCCCC(=O)C1=C(O)C(CO)OC1=O` (centres undefined), the fold change came out at 0.963.

For the compound `CCCCC[C@H](O)/C=C/[C@@H]1[C@H]2C/C(=C/CCCC(=O)O)O[C@H]2C[C@H]1O`, the fold change was 1.16 and 1.02.

As to `CCCCCCCCCCCCCCCCCCOC[C@H](COP(=O)([O-])OCC[N+](C)(C)C)OC(C)=O`, the fold change is 1.1 and 0.859.

Regarding `COC(C)(C)CCCC(C)C/C=C/C(C)=C/C(=O)O` (centres undefined), the fold change came to 0.969.

With `COc1c(O)cc2c(c1O)C1OC(CO)C(O)C(O)C1OC2=O` (centres undefined), the fold change was 1.19.
